Measurements reported in article PMC12670160, “A drug-repurposing screen of FDA- and EMA-approved drugs identifies two NF-κB inhibitors active against eumycetoma” (Journal of Antimicrobial Chemotherapy, 2025).
Where a name gives a salt, the structure may show the parent alone. Read-outs that look alike come from different tables or passages of the source. The whole screen tested about 5,300 compounds, of which about 130 (2.5%) showed an effect of 50% or more. The sample holds strong results, similar compounds and a random draw of the others, so the mix is not that of the screen. Peptide text beside a SMILES is read from it. * marks the point of attachment. PhAc = O=C(Cc1ccccc1)*

Tested on: M. mycetomatis strain mm55
Conditions: primary screen, metabolic activity vs growth control, 96 h, 2 µM, inhibitor
[1] = Madurella mycetomatis metabolic activity at 2µM (%)

Compound | % viability | % viability [1]
CCCCC(=O)O[C@H]1CC[C@H]2[C@@H]3CCc4cc(O)ccc4[C@H]3CC[C@]12C [ONC0000727, estradiol valerate] | 49.76% | 
C[C@H]1c2cccc(O)c2C(=O)C2C(=O)[C@]3(O)C(=O)C(C(N)=O)C(=O)[C@@H](N(C)C)[C@@H]3[C@@H](O)[C@@H]21 (stereo partly shown) [ONC0000682, doxycycline hydrochloride] | 94.49% | 
Cc1cc(O)c2c(c1)C(=O)c1cc(O)cc(O)c1C2=O [ONC0004997, emodin] | 57.84% | 
CC(C)CCN1c2nc(Nc3cc(F)c(O)c(F)c3)ncc2N(C)C(=O)C1C (stereo not shown) [ONC0004496, bid1870] | 46.32% | 
CNCCc1c[nH]cn1 [ONC0002580, nalphamethylhistaminedihydrochloride] | 77.02% | 
c1ccc(-c2ccc(CNc3nc(-c4ccccn4)nnc3-c3ccccc3)cc2)cc1 [ONC0001674, ml228] | 2.835% | 
O=C(O)c1ccccc1Nc1cccc(OCc2ccc3ccccc3n2)c1 [ONC0001414, sr2640] | 39.31% | 
Cc1ccc2c(c1)c1c(n2CCc2ccc(C)nc2)CCN(C)C1.Cl.Cl [ONC0000365, latrepirdine dimebon dihydrochloride] | 70.26% | 
CCCCCCCCCCCCOS(=O)(=O)O [ONC0004120, dodecylsulfate] |  | 112%
N=C(N)N=Nc1ccc(NNC(=N)S)cc1 [ONC0002980, ambazone] | 75.31% | 
Cc1cccc(OCC(O)CNC(C)(C)C)c1C (stereo not shown) [ONC0002362, xibenolol] | 46.41% | 
NCCC(=O)N[C@@H](Cc1cnc[nH]1)C(=O)O [ONC0002788, carnosine] | 115.1% | 
Cc1sc(C)c2c1CCC=C2c1cnc[nH]1 [ONC0000248, tcg1000] | 71.17% | 
C[C@@H](O)[C@H](N)C(=O)N1CCC[C@H]1C(=O)N1CCC[C@H]1C(=O)N[C@H](C(N)=O)[C@@H](C)O [ONC0002215, rapastinel trifluoroacetate] (H-TPPT-NH2) | 53.54% | 
CCNC(=O)[C@@H]1CCCN1C(=O)[C@H](CCCNC(=N)N)NC(=O)[C@H](CC(C)C)NC(=O)[C@@H](C)NC(=O)[C@H](Cc1ccc(O)cc1)NC(=O)[C@H](CO)NC(=O)[C@H](Cc1c[nH]c2ccccc12)NC(=O)[C@H](Cc1c[nH]cn1)NC(=O)[C@@H]1CCC(=O)N1 [ONC0002202, alarelin acetate] | 212.3% | 
CN1CCN(CCCN2c3ccccc3Sc3ccc(C(F)(F)F)cc32)CC1 [ONC0003239, trifluoperazine hydrochloride] | 119.8% | 
O=c1[nH]c(=O)n([C@H]2C[C@H](O)[C@@H](CO)O2)cc1F [ONC0002845, floxuridine] | 24.01% | 
CC1=C(C(=O)O)N2C(=O)[C@@H](NC(=O)[C@H](N)C3=CCC=CC3)C2SC1 (stereo partly shown) [ONC0000708, cephradine] | 86.49% | 
O=C(COc1ccc(C(=O)c2ccccc2)cc1)NC1CCN(Cc2ccccc2)CC1 [ONC0000156, adiporon] | 92.46% | 
O=C(CC1CC(c2ccc(F)cc2F)=NO1)N1CCOCC1 (stereo not shown) [ONC0000237, cpsi1306] | 89.07% | 

Compound | % viability | % viability [1]
COc1cc2nc(N3CCCN(C)CC3)nc(NC3CCN(Cc4ccccc4)CC3)c2cc1OC [ONC0004534, bix 01294] | 44.63% | 
O=C(Nc1cccc(Cl)c1)c1ccccn1 [ONC0004653, vu 0364770] | 68.57% | 
O=C(Oc1cccc2cccnc12)c1ccccc1 [ONC0003987, benzoxiquine] | 75.23% | 
O=C1c2ccccc2C(=O)c2ccccc21 [ONC0002912, anthraquinone] | 73.56% | 
CCOC(=O)N1CSCC1C(=O)O (stereo not shown) [ONC0002766, 3ethyl thiazolidine34dicarboxylate] | 97.19% | 
COC(=O)[C@H]1[C@@H](C)[C@@H](OC)C=CO[C@@]2(C)Oc3c(C)c(O)c4c(O)c(cc(O)c4c3C2=O)NC(=O)/C(C)=C\C=C/[C@@H](C)[C@@H](O)[C@@H](C)[C@H](O)[C@@H]1C [ONC0003453, rifamycin sv sodium salt] | 53.39% | 
Oc1c(I)cc(I)c2cccnc12 [ONC0000463, iodoquinol] | 67.55% | 
O=C(Nc1cnc(Cl)nc1)c1ccc(F)c(F)c1 [ONC0001921, ica069673] | 29.87% | 
CC(C)(C)NC(=O)N[C@H](C(=O)N1C[C@H]2[C@@H]([C@H]1C(=O)NC(CC1CCC1)C(=O)C(N)=O)C2(C)C)C(C)(C)C (stereo partly drawn) [ONC0001071, boceprevir] | 43.8% | 
CCCCCCCCc1ccc(CCC(N)(CO)CO)cc1 [ONC0005159, fingolimod fty720 hcl] | 130.1% | 
O=C1OC2(c3cc(I)c(O)c(I)c3Oc3c2cc(I)c(O)c3I)c2c(Cl)c(Cl)c(Cl)c(Cl)c21 [ONC0002983, rosebengallactone] |  | 60.55%
CCCC[C@H](NC(=O)[C@@H]1[C@@H]2[C@H](CN1C(=O)[C@@H](NC(=O)NC1(CS(=O)(=O)C(C)(C)C)CCCCC1)C(C)(C)C)C2(C)C)C(=O)C(=O)NC1CC1 [ONC0000734, narlaprevir] | 68.03% | 
Oc1c(Br)cc(Br)c2cccnc12 [Broxyquinoline] | 5.699% | 
CC(C)(C)NC[C@H](O)COc1cccc2c1CCCC2=O [ONC0002946, levobunolol] | 70.13% | 
CCCCn1c(-c2ccccc2)nc(-c2ccccc2)c1CN(Cc1ccc2c(c1)OCO2)Cc1ccc2c(c1)OCO2 [ONC0002511, ndt9513727] | 38.93% | 
CCCCC(CC)CNC(=N)NC(=N)NCCCCCCNC(=N)NC(=N)NCC(CC)CCCC (stereo not shown) [Alexidine dihydrochloride] | 2.643% | 
CCN(CC)C(=O)Nc1ccc(OCC(O)CNC(C)(C)C)c(C(C)=O)c1 (stereo not shown) [ONC0002160, celiprolol] | 87.56% | 
COc1cc(N)c(Cl)cc1C(=O)N[C@@H]1CCN(CCCOc2ccc(F)cc2)C[C@@H]1OC (racemic) [ONC0002671, cisapride] | 79.76% | 
CS(=O)(=O)c1ccc(Oc2cc(F)cc(C#N)c2)c2c1[C@H](O)C(F)(F)C2 [ONC0001118, pt2385] | 47.48% | 
CCOC(=O)CNC(=O)[C@@H]1CCCN1C(=O)Cc1ccccc1 [ONC0001144, omberacetam] (PhAc-Pro-Gly-OEt) | 45.25% | 

Compound | % viability | % viability [1]
COC(=O)c1cc(OC)c2c(c1-c1c(C(=O)OC)cc(OC)c3c1OCO3)OCO2 [ONC0003333, bifendate] | 41.54% | 
CC(C)c1cc(CNc2nc(Nc3cc(C4CC4)[nH]n3)cc(N3CCN(C)CC3)n2)on1 [ONC0000976, xl228] | 85.75% | 
Cc1coc2c1C(=O)C(=O)c1c-2ccc2c1CCCC2(C)C [ONC0005254, tanshinone iia tanshinone b] | 103.2% | 
CC(=O)OCC(=O)[C@@]1(O)[C@@H](C)CC2C3CCC4=CC(=O)C=C[C@]4(C)[C@@]3(F)[C@@H](O)C[C@@]21C (stereo partly shown) [ONC0004050, betamethasone acetate] | 111.9% | 
CCOC(=O)Nc1ccc(NCc2ccc(F)cc2)nc1N.O=C(O)/C=C\C(=O)O [ONC0001304, flupirtine maleate] | 68.53% | 
C[N+]1([O-])C2CCC1CC(OC(=O)C(CO)c1ccccc1)C2 (stereo not shown) [ONC0004212, atropine oxide] | 82.92% | 
N[C@H](Cc1c[nH]cn1)C(=O)O [ONC0001939, dhistidine] | 75.44% | 
N#Cc1ccc(N2NC3=C(CCc4cc(C(=O)O)ccc43)[C@@H]2C2CCCC2)cc1Cl [ONC0002131, pf03882845] | 78.15% | 
CO/N=C(/C(=O)NC1C(=O)N2C(C(=O)O)=C(C[N+]3(C)CCCC3)CSC12)c1csc(N)n1 (stereo not shown) [ONC0000506, cefepime hydrochloride] | 66.95% | 
O=c1ccc2c(OCCCCOc3ccccc3)c3ccoc3cc2o1 [ONC0000770, pap1] | 62.21% | 
Nc1ncnc2c1c(-c1cccc(OCc3ccccc3)c1)cn2C1CC(CN2CCCC2)C1 (stereo in doubt) [ONC0000263, nvpadw742] | 57.9% | 
C[C@H](NC(=O)C(C)(C)Oc1ccc(C(F)(F)F)cn1)[C@@H](Cc1ccc(Cl)cc1)c1cccc(C#N)c1 [ONC0002066, taranabant] | 72.16% | 
Nc1nc(=O)n([C@H]2C[C@H](O)[C@@H](CO)O2)cc1Cl [ONC0003690, 5chloro2deoxycytidine] | 55.79% | 
O=C(O)CCC(=O)O [ONC0003714, succinic acid] | 98.68% | 
Cc1ccc(C(C)C)c(OC=C2NCCN2)c1 [ONC0005561, tymazoline] | 90.75% | 
COc1ccc(/C=C/C(=O)O)cc1 [ONC0003824, trans4methoxycinnamicacid] | 65.15% | 
C#C[C@]1(O)CCC2C3CCC4=C(CCC(=O)C4)C3CC[C@@]21C (stereo partly shown) [ONC0000393, norethynodrel] | 78.62% | 
C[C@]12CC[C@@H]3c4ccc(O)cc4CC[C@H]3[C@@H]1CC[C@@H]2O [ONC0000707, estradiol] | 85.31% | 
